From PubChem BioAssay AID1159580 (chemical genetic matrix, 2015)
The whole screen tested about 5,500 compounds, of which about 2,000 (36%) were called active. About 18% were inconclusive and are not listed. Rule as the data show it: active = normalized growth mostly below about 0.91 (no sharp cut-off); inconclusive = no clear call, values can overlap the other calls; inactive = mostly above about 0.92. The list shows a part of the results.

Test: chemical genetic growth profiling, strain panel (AID 1159580);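 also: tested at 20 µM; growth read once vehicle control cultures reached saturation at 30 °C; 1 = growth at the plate median or of vehicle wells; lower values mean less growth of the strain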
Settings: S. cerevisiae deletion strains, growth OD

Measured: normalized growth

Oc1ccc2c3c1O[C@H]1c4[nH]c5c(c4C[C@@]4(O)[C@@H](C2)N(CC2CC2)CC[C@]314)C[C@@]1(O)[C@H]2Cc3ccc(O)c4c3[C@@]1(CCN2CC1CC1)[C@H]5O4
inactive: locus YAL013W, strain DEP1, stronger effect = lower value 0.969 | locus YAL040C, strain CLN3, stronger effect = lower value 1 | locus YCL061C, strain MRC1 (second series), stronger effect = lower value 0.962 | locus YDR363W, strain ESC2, stronger effect = lower value 1.02 | locus YER002W, strain NOP16, stronger effect = lower value 0.996 | locus YGR078C, strain PAC10, stronger effect = lower value 0.986 | locus YMR263W, strain SAP30, stronger effect = lower value 0.982 | locus YMR307W, strain GAS1, stronger effect = lower value 1.03 | locus YNL175C, strain NOP13, stronger effect = lower value 1 | locus YNL197C, strain WHI3, stronger effect = lower value 0.978 | locus YNL224C, strain SQS1, stronger effect = lower value 1 | locus YNL322C, strain KRE1, stronger effect = lower value 0.958 | locus YOR083W, strain WHI5 (second series), stronger effect = lower value 1.01 | locus YPL241C, strain CIN2, stronger effect = lower value 0.968
